Most compounds without a hit are left out; they make up all but 3.8% or so of the library.
Shn3 inh set2: inhibitors of Schnurri-3 3'UTR reporter in osteoblasts. inhibition, % at 12.5 µM. AID 588674. 360,000 tested, 0.52% active. Clone20 osteoblast Shn3 3'UTR firefly luciferase, 24 h;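 active = mean inhibition of at least 75% with every replicate also reaching 75%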;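 note: 0% = median of neutral control wells and 100% = pilot-screen positive control compound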
Mdm2 MdmX PPI: disrupts the human Mdm2-MdmX interaction | 330,000 tested, 3% active | O15151+Q00987 | inhibition, % at 8 µM | AID 485346 | SaOS-2 split-luciferase Mdm2/MdmX complementation, luminescence;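 active = inhibition of at least 50% at 8 µM in the primary screen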
Target sequence (O15151 whole entry, looked up): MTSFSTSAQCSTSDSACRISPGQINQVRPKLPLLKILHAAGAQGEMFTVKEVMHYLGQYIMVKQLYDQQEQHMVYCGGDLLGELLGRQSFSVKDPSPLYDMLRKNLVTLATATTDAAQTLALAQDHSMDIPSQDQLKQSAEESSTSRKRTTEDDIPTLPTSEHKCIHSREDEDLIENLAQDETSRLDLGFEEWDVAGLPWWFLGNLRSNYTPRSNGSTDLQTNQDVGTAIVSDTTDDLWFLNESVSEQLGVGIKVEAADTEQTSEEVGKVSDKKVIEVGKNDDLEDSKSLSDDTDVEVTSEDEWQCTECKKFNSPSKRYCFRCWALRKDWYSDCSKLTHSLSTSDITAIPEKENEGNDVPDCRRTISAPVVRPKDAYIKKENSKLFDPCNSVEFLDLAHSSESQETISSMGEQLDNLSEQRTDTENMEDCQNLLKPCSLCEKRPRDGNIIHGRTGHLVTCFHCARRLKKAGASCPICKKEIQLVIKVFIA
Target sequence (Q00987 whole entry, looked up): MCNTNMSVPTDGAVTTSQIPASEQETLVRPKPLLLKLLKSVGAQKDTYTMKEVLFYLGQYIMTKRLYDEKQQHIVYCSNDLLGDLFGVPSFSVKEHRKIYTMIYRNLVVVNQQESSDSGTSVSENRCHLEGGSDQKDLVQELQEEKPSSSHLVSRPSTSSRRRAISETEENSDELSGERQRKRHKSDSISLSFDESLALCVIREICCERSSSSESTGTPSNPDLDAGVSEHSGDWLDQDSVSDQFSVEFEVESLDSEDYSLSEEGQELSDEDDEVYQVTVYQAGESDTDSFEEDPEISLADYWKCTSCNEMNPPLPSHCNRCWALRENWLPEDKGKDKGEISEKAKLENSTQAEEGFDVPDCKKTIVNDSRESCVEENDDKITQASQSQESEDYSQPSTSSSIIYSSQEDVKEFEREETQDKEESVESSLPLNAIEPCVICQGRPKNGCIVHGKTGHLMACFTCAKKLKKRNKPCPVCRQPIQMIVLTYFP
Gli-Sufu block: antagonists of Gli-Sufu signaling; inhibition, % at 5 µM; Sufu-KO-LIGHT fibroblasts, Gli luciferase reporter luminescence; 340,000 tested, 0.74% active;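 active = inhibition above about 55%, limit read from the data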;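 note: 0% = DMSO-treated cells and 100% = wells with medium but no cells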
Jurkat NFkB inh: lowers PMA/ionomycin-induced NF-kB signal in Jurkat cells | PMA/ionomycin-induced NF-kB luciferase reporter, luminescence | inhibition, % at 4 µM | 330,000 tested, 0.53% active | AID 435003; in the data active = inhibition above about 50%
697 NFkB inh: inhibitors of the PMA/ionomycin-induced NF-kB reporter in 697 B cells; 697 B-cell NF-kB luciferase reporter, 16 h; inhibition, % at 4 µM; 330,000 tested, 0.33% active; AID 435022; in the data active = inhibition above about 35%
Mdm2 MdmX conf: human Mdm2/MdmX binding inhibition, confirmed; shares compounds with Mdm2 MdmX PPI; luminescent assay; inhibition, % at 8 µM; 10,000 tested, 55% active; AID 489028; in the data active = inhibition above about 40%
FLuc counter: full-length luciferase inhibition in Mdm2/MdmX counter-screen; shares compounds with Mdm2 MdmX PPI; SaOS-2 full-length luciferase counterscreen, luminescence; 6,200 tested, 77% active; inhibition, % at 8 µM;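 active = mean inhibition at 8 µM reaching about 37%, which flags the compound as non-specific, limit read from the data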;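 note: p53-null SaOS-2 cells with luciferase driven by a doxycycline-inducible promoter; compound on cells about two nights before reading with doxycycline added after day one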
* = called active by the depositor; / = no result given.

SMILES	Shn3 inh set2	Mdm2 MdmX PPI	Gli-Sufu block	Jurkat NFkB inh	697 NFkB inh	Mdm2 MdmX conf	others
Cc1c(C)c2ccc(OC(C)C(=O)NCc3ccccn3)cc2oc1=O (stereo not given)	-18	6	13	1	16	/
O=C1C(c2ccccc2)C2C=CC(C2)N1O (stereo not given)	-24	/	-2	/	/	/
CC1CC(C)CN(c2ccc([N+](=O)[O-])cc2-c2nn[nH]n2)C1 (stereo not given)	13	9	-2	5	-2	/
O=C(O)c1ccc(/C=N/NC(=O)c2ccc3c(c2)OCCO3)cc1	-44	32	14	-4	-25	/
CC(C)(C)C1CCc2onc(C(=O)Nc3ccc4c(c3)OCO4)c2C1 (stereo not given)	7	35	-17	-14	-1	/
Cc1ccccc1Nc1c(-c2ccccn2)nc2ccccn12	55	65*	-3	-3	-6	46*	FLuc counter=52*
COc1ccc(/C=N/NC(=O)c2cc3c(OC)ccc(OC)c3[nH]2)cc1O	40	61*	23	31	-7	47*	FLuc counter=90*
Cc1nc(CCNC(=O)CC2C(=O)NCCN2Cc2ccccc2)nc2c1CCC2 (stereo not given)	-74	31	-10	7	1	/
COC(=O)CSC1=C(C#N)C(c2ccc(C)o2)CC(=O)N1 (stereo not given)	0	58*	-3	26	-16	47*	FLuc counter=73*
CN(c1ccccc1)S(=O)(=O)c1cccc(NC(=O)CN2C(=O)NC3(CCCC3)C2=O)c1	-4	19	-4	-9	4	/
CCCC(=O)NC(c1ccc2c(c1)OCO2)c1cc(Cl)c2cccnc2c1O (stereo not given)	87*	76*	32	8	-10	72*	FLuc counter=21
CCN(C(=O)COC(=O)CNC(=O)c1ccccc1C)C1=CCCCC1	-13	-20	32	-3	4	/
CCOc1ccc(S(=O)(=O)N2CCN(C(=O)c3cc([N+](=O)[O-])ccc3N3CCOCC3)CC2)cc1	-2	60*	3	39	22	28
Cc1ccc(-c2cc(-c3ccccc3Cl)c(C#N)c(N)n2)o1	0	31	-11	-5	14	/
CCN(CC)CCCNC(=O)c1cc2c(-c3ccc(Cl)cc3)nn(C)c2s1	-1	64*	2	-27	-18	21
O=C(CCl)N(c1ccccc1)c1c[nH]c2ccccc12	94*	100*	0	-13	2	99*	FLuc counter=52*
O=c1[nH]c(-c2ccc(F)cc2)nc2c1sc(=S)n2-c1ccccc1	6	11	5	-2	28	/
O=C(N/N=C/c1cc(Br)ccc1O)c1cccc(N2CCCC2=O)c1	83	54*	41	14	-38	65*	FLuc counter=31
COc1ccc(OC)c(-c2cc(C(=O)Nc3ccc(F)cc3F)no2)c1	-8	58*	4	-6	17	14
CCC(=O)NC(c1cc(Cl)c2ccccc2c1O)C(C)C (stereo not given)	8	-2	28	1	4	/
O=[N+]([O-])/C=C/c1c(OCc2ccccc2)ccc2ccccc12	/	95*	/	-38	-34	100*	FLuc counter=50*
COc1ccccc1C1CCCN1Cc1nc(-c2ccc(C)s2)oc1C (stereo not given)	22	75*	24	-9	-33	66*	FLuc counter=52*
Oc1cccc(Nc2nc(N3CCOCC3)nc(N3CCOCC3)n2)c1	25	56*	20	-12	32	43*	FLuc counter=74*
O=C(CNS(=O)(=O)c1ccc(Cl)c(C(F)(F)F)c1)NC1CCCCCC1	-19	10	-2	-6	17	/
O=C(O)c1c2c(nc3ccccc13)/C(=C/c1ccc(O)cc1)CC2	16	62*	35	3	-25	60*	FLuc counter=106*
SMILES	Shn3 inh set2	Mdm2 MdmX PPI	Gli-Sufu block	Jurkat NFkB inh	697 NFkB inh	Mdm2 MdmX conf	others
COc1ccc2[nH]c(=O)c(CN(c3ccccc3)S(=O)(=O)c3ccccc3)cc2c1	8	24	5	6	3	/
C[C@@H]1CN([C@@H](C)CO)C(=O)Cc2cc(NC(=O)Nc3ccc(C(F)(F)F)cc3)ccc2O[C@@H]1CN(C)S(=O)(=O)c1ccc(Cl)cc1	35	94*	-1	-4	19	53*	FLuc counter=38*
O=C(CCc1ccccc1)N/N=C/c1cc(Br)ccc1O	74	71*	4	9	-7	69*	FLuc counter=27
NC(=S)N/N=C/c1ccccc1OCc1cccc(Cl)c1	19	52*	7	1	9	24
CC(NC(=O)c1cc(-c2ccc(Br)cc2)on1)c1ccccc1 (stereo not given)	-14	54*	-9	-10	8	8
COc1ccc(CCNC(=O)CCCOc2cc(=O)n(C)c3ccccc23)cc1OC	-91	-13	3	-2	10	/
C[C@@H]1CN([C@H](C)CO)C(=O)c2cc(NC(=O)Nc3ccc(C(F)(F)F)cc3)ccc2O[C@H]1CN(C)S(=O)(=O)c1ccc(Cl)cc1	11	85*	3	8	-3	16
COc1cc(CNCCc2c[nH]c3ccccc23)cc(Cl)c1OCC(N)=O	18	9	/	3	-7	/
Cc1ncc(C[n+]2csc(CCOC(=O)C34CC5CC(CC(C5)C3)C4)c2C)c(N)n1	-13	4	5	9	3	/
COc1cccc(-n2cn[nH]c2=S)c1	-19	3	0	10	14	/
C/C(=N\NC(=O)c1ccc(Cl)c(Cl)c1)c1ccc(Br)s1	13	68*	10	4	-1	55*	FLuc counter=47*
O=C(c1ccco1)N1CCN(c2ncnc3c2[nH]c2ccc(Cl)cc23)CC1	/	-14	/	1	24	/
COc1ccc(C(=O)Nc2ccc(N3CCCC3)cc2)cc1OC	-47	3	-16	-13	-5	/
Nc1cc(Cl)ccc1C(=O)OCC(=O)N1CCCCCC1	-127	-23	-8	-67	-3	/
O=C(CN1C(=O)c2cccnc2Oc2ccc(Cl)cc21)NCCCc1ccccc1	-14	28	0	1	14	/
C[C@H]1[C@H](C)CC[C@]2(C(=O)O)CC[C@]3(C)C(=CC[C@@H]4[C@@]5(C)CC[C@H](O)C(C)(C)[C@@H]5CC[C@]43C)[C@H]12	-6	78*	-3	-21	5	15
CC(=O)c1c(C)[nH]c(C(=O)OCC(=O)Nc2cc(S(=O)(=O)N3CCCC3)ccc2Cl)c1C	81	54*	24	17	-22	35
CCOc1cc(/C=N/NC(=O)Cn2nc([N+](=O)[O-])cc2C)cc(Br)c1OCc1ccccc1F	15	51*	-8	10	9	35
O=c1c2ccccc2nc(/C=C/c2cc(Br)ccc2O)n1CCO	5	65*	3	15	23	57*	FLuc counter=32
CC(=O)c1ccc(-c2ccc([C@H]3[C@H]4C=CC[C@@H](C)[C@@H]4C(=O)N3Cc3ccccc3)c(F)c2)cc1	16	56*	-1	7	11	11
CC(=O)c1c(C)[nH]c(C(=O)OCc2ccccc2F)c1C	20	-3	-73	-29	-48	/
COc1cccc(C2=CC(=O)C[C@H](c3ccc4c(c3)OCO4)C2)c1	1	19	-3	11	5	/
